Measurements reported in PubChem BioAssay (Tox21).
Inconclusive results are not listed. The source made the active and inactive calls. Unless noted, calls follow the shape of the dose curve; as a rule, active = well fitted curve in the direction sought with a large enough effect in the repeat runs; inconclusive = weak or mixed curves; inactive = no such curve, though single readings can be large; an effect the other way counts as inactive or inconclusive.

How the values were obtained:
[1] = biological target: Thyrotropin receptor (Homo sapiens) (UniProt P16473); test: qHTS assay to identify small molecule antagonists of the thyroid stimulating hormone receptor (TSHR) signaling pathway (AID 1259385; calls by dose curve; also: nearly all actives have a fitted effect of over 20% in size)
Sequence of Thyrotropin receptor (Homo sapiens) (P16473 whole entry, looked up): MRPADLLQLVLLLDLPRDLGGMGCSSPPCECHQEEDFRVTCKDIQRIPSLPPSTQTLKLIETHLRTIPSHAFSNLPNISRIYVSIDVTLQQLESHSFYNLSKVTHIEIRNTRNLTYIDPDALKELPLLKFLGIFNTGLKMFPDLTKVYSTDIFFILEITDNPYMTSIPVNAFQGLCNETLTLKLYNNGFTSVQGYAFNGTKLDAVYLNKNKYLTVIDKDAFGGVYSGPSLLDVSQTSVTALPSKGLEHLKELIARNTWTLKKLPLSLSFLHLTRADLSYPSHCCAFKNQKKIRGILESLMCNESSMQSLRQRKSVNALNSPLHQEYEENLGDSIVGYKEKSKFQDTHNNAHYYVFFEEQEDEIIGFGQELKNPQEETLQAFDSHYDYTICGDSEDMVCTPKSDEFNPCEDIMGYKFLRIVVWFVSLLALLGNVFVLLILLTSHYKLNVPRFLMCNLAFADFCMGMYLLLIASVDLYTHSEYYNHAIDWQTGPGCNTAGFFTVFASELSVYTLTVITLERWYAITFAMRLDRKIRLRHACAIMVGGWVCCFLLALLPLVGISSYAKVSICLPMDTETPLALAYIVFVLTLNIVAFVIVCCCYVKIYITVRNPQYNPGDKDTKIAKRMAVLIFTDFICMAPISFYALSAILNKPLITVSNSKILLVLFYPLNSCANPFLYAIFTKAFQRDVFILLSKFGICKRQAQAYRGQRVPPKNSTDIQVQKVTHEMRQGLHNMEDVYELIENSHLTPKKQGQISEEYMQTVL
Procedure, shortened: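 Antagonist mode: compound-treated TSHR-expressing HEK293 cells were stimulated with 1.5 ng/mL TSH (final) in presence of Ro20-1724 for 30 min at RT. HTRF cAMP detection after 1 h; each compound tested at 15 concentrations, triplicate.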

[2] = qHTS assay to identify small molecule agonists of the estrogen receptor alpha (ER-alpha) signaling pathway in the presence of an antagonist - cell viability counter screen (AID 1259386);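 also: series mostly up to about 92 µM; cells exposed to compounds for 22 h at 37 °C before the viability read; nearly all actives have a fitted effect of over 30% in size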
Procedure, shortened: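 ICI-182,780 at 10.0nM final accompanies the compound titration (15 concentrations, 22hr, 37C) on VM7Luc4E2 cells. The CellTiter-Fluor fluorescence readout runs in the same wells as the luciferase assay.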

[3] = biological target: Progesterone receptor (Homo sapiens) (UniProt P06401); test: qHTS assay to identify small molecule agonists of the progesterone receptor (PR) signaling pathway (AID 1346784; calls by dose curve; also: nearly all actives have a fitted effect of over 30% in size)
Sequence of Progesterone receptor (Homo sapiens) (P06401 whole entry, looked up): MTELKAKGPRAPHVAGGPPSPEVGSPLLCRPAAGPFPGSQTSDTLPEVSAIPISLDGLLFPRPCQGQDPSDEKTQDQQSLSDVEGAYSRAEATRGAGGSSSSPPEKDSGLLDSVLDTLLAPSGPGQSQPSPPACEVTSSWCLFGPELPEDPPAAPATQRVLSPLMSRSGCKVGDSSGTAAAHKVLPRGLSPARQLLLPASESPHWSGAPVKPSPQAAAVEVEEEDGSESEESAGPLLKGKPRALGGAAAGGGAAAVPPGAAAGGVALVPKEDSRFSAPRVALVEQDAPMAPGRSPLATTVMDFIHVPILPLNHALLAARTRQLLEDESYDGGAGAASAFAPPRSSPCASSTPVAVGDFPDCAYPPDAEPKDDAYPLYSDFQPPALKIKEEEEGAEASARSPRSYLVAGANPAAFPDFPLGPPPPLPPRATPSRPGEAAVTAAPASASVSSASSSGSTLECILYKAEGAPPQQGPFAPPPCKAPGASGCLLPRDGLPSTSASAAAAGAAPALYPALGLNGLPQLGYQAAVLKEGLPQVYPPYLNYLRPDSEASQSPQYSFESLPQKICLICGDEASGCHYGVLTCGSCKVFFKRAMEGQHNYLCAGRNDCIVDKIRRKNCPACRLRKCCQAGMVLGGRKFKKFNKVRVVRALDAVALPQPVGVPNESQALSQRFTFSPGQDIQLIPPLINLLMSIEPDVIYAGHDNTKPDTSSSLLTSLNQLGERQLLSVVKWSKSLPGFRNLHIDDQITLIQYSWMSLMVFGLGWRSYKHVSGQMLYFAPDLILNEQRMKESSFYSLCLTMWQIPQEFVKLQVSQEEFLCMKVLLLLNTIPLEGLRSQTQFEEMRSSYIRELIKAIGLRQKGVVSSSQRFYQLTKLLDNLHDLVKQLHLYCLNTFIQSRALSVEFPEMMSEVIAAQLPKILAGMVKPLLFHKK
Procedure, shortened: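 Using charcoal-stripped serum (2%) to limit endogenous steroids, PR-UAS-bla HEK 293T cells received compounds for 16 hr at 37C after 6 hr plating; beta-lactamase FRET fluorescence was recorded following 2 hr substrate loading at room temperature.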

[4] = biological target: Progesterone receptor (Homo sapiens) (UniProt P06401); test: qHTS assay to identify small molecule antagonists of the progesterone receptor (PR) signaling pathway (AID 1346795; active = well fitted inhibition curve with a large enough effect in the signal ratio in the repeat runs, not every such curve was filed as active; the % refers to the signal ratio)
Procedure, shortened: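 Inhibition of R5020-induced (1 nM final) beta-lactamase reporter signal in PR-UAS-bla HEK293T cells was scored by FRET fluorescence after overnight (16 hr) compound treatment.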

[5] = qHTS assay to identify small molecule antagonists of the progesterone receptor (PR) signaling pathway - cell viability counter screen (AID 1346798); also: series mostly up to about 92 µM; nearly all actives have a fitted effect of over 50% in size
Procedure, shortened: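 ATP content as viability readout: CellTiter-Glo luminescence, 30 min room temperature, in PR-UAS-bla HEK293T cells after 16 hr compound/R5020 treatment at 37C and 5% CO2.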

[6] = qHTS assay to identify small molecule agonists of the progesterone receptor (PR) signaling pathway - cell viability counter screen (AID 1346799; calls by dose curve; also: nearly all actives have a fitted effect of over 45% in size)
Procedure, shortened: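 Cytotoxicity in PR-bla HEK293T cells: 16 h compound, 37C; CellTiter-Glo added post-FRET read; luminescence after 30 min RT.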

[7] = qHTS assay to identify small molecule antagonists of the TGF-beta/Smad signaling pathway - cell viability counter screen (AID 1346824); also: nearly all actives have a fitted effect of over 50% in size
Procedure, shortened: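 Cytotoxicity counter-screen run in the same wells as the beta-lactamase Smad reporter read: CellTiter-Glo luminescence after 30 min at room temperature. HEK 293T SBE-bla cells had 5 hr compound exposure at 37 C with TGF-beta1 (0.25 ng/mL stock).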

[8] = qHTS assay to identify small molecule agonists of the TGF-beta/Smad signaling pathway - cell viability counter screen (AID 1346829); also: top concentration of the series differs between compounds; nearly all actives have a fitted effect of over 45% in size
Procedure, shortened: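 HEK 293T SBE-bla line, 5 hr compound exposure at 37 C, multiplexed CellTiter-Glo viability read by luminescence.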

[9] = qHTS assay to identify small molecule agonists of the TGF-beta/Smad signaling pathway (AID 1346859; active = well fitted activation curve with a large enough effect in the signal ratio in the repeat runs, not every such curve was filed as active; the % refers to the signal ratio; also: series mostly up to about 77 µM)
Procedure, shortened: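 Stable Smad binding element-beta-lactamase HEK 293T cells; 5 hr compound exposure at 37 C under 5% CO2; 2 hr room-temperature substrate step; fluorescence excited at 405 nm, collected at 460 nm and 530 nm.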

[10] = biological target: Thyrotropin-releasing hormone receptor (Homo sapiens) (UniProt P34981); test: qHTS assay to identify small molecule antagonists of the thyrotropin-releasing hormone receptor (TRHR) signaling pathway (AID 1346877; active = well fitted inhibition curve with a large enough effect in the repeat runs, not every such curve was filed as active; also: series mostly up to about 51 µM)
Sequence of Thyrotropin-releasing hormone receptor (Homo sapiens) (P34981 whole entry, looked up): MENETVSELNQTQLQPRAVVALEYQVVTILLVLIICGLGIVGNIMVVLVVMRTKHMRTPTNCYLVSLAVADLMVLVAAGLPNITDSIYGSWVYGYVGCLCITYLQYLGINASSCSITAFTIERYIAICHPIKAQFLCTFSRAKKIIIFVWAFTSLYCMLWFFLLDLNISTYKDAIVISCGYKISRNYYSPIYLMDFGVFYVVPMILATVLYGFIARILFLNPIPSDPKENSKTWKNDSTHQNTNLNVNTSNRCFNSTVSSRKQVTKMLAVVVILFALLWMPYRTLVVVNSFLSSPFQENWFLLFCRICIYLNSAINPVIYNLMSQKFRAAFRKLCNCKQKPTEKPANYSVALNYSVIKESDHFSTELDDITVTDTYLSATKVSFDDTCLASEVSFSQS
Procedure, shortened: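 Screening used HEK293 cells engineered with TRHR, with a brief 5 min room-temperature compound exposure preceding addition of TRH to 1 nM. The read-out was kinetic calcium-dye fluorescence, concentration-response from 15 doses in triplicate.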

[11] = biological target: Thyrotropin-releasing hormone receptor (Homo sapiens) (UniProt P34981); test: qHTS assay to identify small molecule agonists of the thyrotropin-releasing hormone receptor (TRHR) signaling pathway (AID 1346891; calls by dose curve;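 also: HEK293 cells expressing TRHR with calcium dye readout; series mostly up to about 58 µM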)
Procedure, shortened: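 In 1536-format, 1500 TRHR-Hek293 cells per well grew 18 h, took up calcium dye for 2 h at 37 °C, received compound, and were read kinetically; 15-point titrations, triplicates.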

[12] = Caspase-3/7 induction in HepG2 cells by small molecules, qHTS assay (AID 1346978); also: nearly all actives have a fitted effect of over 15% in size
Procedure, shortened: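 Caspase-3/7 induction was measured by Caspase-Glo 3/7 luminescence (30 min, room temperature) after a 17 hr compound exposure of wild-type HepG2 cells seeded at 2,000 per well and pre-incubated 5 hr.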

[13] = Caspase-3/7 induction in CHO-K1 cells by small molecules, qHTS cell viability counter screen (AID 1346979); also: nearly all actives have a fitted effect of over 35% in size
Procedure, shortened: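 To flag cytotoxic compounds, treated CHO-K1 wild-type cells were given CellTiter-Fluor at 16hr and read fluorescently after 1hr at 37C; the caspase-3/7 luminescence was measured in these same wells.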

[14] = Caspase-3/7 induction in CHO-K1 cells by small molecules, qHTS assay (AID 1346980); also: nearly all actives have a fitted effect of over 15% in size
Procedure, shortened: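 Luminescent Caspase-Glo 3/7 read (30min, room temperature) quantified apoptosis induction. Cells were wild-type CHO-K1, treated with compound for 17hr at 37 C and 5% CO2.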

[15] = Caspase-3/7 induction in HepG2 cells by small molecules, qHTS cell viability counter screen (AID 1346981); also: series mostly up to about 92 µM; nearly all actives have a fitted effect of over 30% in size
Procedure, shortened: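 Multiplexed with the caspase-3/7 assay: HepG2 cells, 16 hr compound treatment, CellTiter-Fluor viability detection by fluorescence.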

[16] = biological target: Nuclear receptor subfamily 1 group I member 2 (Homo sapiens) (UniProt O75469); test: Human pregnane X receptor (PXR) small molecule agonists, qHTS assay (AID 1346982); also: nearly all actives have a fitted effect of over 35% in size; also: potency is read from the fitted curve at half-maximal effect
Sequence of Nuclear receptor subfamily 1 group I member 2 (Homo sapiens) (O75469 whole entry, looked up): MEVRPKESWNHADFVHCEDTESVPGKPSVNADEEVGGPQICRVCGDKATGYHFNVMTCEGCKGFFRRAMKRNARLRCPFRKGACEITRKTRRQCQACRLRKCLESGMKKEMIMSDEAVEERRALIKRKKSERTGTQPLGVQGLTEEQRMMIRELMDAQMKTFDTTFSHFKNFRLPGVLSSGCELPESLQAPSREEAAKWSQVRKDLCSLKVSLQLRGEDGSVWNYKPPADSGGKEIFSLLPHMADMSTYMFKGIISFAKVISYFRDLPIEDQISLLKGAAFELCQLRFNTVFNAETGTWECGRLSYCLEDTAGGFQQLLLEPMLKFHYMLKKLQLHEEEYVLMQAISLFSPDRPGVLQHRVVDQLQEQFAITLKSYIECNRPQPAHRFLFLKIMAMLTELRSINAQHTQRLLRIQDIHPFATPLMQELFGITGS
Procedure, shortened: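 We seeded PXR-Luc HepG2 cells in assay medium containing 5% charcoal-stripped FBS, added compounds 5 hr later, incubated 24 hr, and read luminescence with ONE-Glo reagent.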

[17] = Human pregnane X receptor (PXR) small molecule agonists, qHTS cell viability counter screen (AID 1346977); also: nearly all actives have a fitted effect of over 50% in size
Procedure, shortened: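 Readout is CellTiter-Fluor fluorescence from PXR-Luc HepG2 cells. Plated cells rested 5hr, then were treated with compounds for 24hr at 37C and 5% CO2, with reagent present during the last hour.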

[18] = biological target: Nuclear receptor subfamily 1 group I member 2 (Rattus norvegicus) (UniProt Q9R1A7); test: Rat pregnane X receptor (rPXR) activation by small molecules, qHTS assay (AID 1346983); details: rPXR luciferase reporter cells, One-Glo luminescence, 24 h; stronger effect = higher value; also: nearly all actives have a fitted effect of over 20% in size
Sequence of Nuclear receptor subfamily 1 group I member 2 (Rattus norvegicus) (Q9R1A7 whole entry, looked up): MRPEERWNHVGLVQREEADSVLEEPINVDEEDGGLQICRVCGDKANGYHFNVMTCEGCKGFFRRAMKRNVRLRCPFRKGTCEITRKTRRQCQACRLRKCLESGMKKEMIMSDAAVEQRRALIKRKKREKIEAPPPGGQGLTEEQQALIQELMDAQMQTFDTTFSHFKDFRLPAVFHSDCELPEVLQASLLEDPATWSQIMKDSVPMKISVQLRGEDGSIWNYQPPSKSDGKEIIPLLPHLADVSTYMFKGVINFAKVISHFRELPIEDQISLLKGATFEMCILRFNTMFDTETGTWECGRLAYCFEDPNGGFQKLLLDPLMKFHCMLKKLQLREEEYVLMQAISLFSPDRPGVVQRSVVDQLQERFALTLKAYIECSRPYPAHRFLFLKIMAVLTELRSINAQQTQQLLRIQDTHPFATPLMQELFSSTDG
Procedure, shortened: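 Luminescent readout (One-Glo luciferase, 30 min room temperature) followed 24 hr compound treatment at 37 C of rPXR cells plated 2,000 per well and preincubated 5hr; qHTS format with compounds delivered in DMSO.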

[19] = biological target: Nuclear receptor subfamily 1 group I member 2 (Homo sapiens) (UniProt O75469); test: CYP3A4 induction through human pregnane X receptor (PXR) by small molecules, qHTS assay (AID 1346984); also: nearly all actives have a fitted effect of over 40% in size
Procedure, shortened: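 qHTS, concentration-response format: HepG2 DPX-2 line, PXR/CYP3A4-luc. Exposure 24 h, 37C. Substrate Luciferin-IPA 3uM final, 3 h. Detection One-Glo, 30 min RT.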

[20] = biological target: Nuclear receptor subfamily 1 group I member 2 (Homo sapiens) (UniProt O75469); test: Human pregnane X receptor (PXR) activation by small molecules, qHTS assay (AID 1346985); also: nearly all actives have a fitted effect of over 40% in size
Procedure, shortened: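 DPX-2 cells (HepG2 co-transfected with a PXR response element and a CYP3A4-promoter luciferase construct) were seeded at 2,000 per well, rested 5 hr at 37C, then exposed to DMSO-dissolved compounds for 24 hr. Activation was read as luciferase luminescence.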
% is scaled to controls: 0 for no effect and ±100 for the full control effect.

O=C1CCCC(=O)O1
inactive: outcome [1] | Potency [2] | Potency [3] | Potency [4] | Potency [5] | Potency [6] | outcome [7] | outcome [8] | outcome [9] | outcome [10] | outcome [11] | Potency [12] | Potency [13] | outcome [14] | Potency [15] | Potency [16]

O=Cc1ccc(Cl)c(Cl)c1
inactive: outcome [1] | Potency [2] | Potency [3] | Potency [4] | Potency [5] | Potency [6] | outcome [7] | outcome [8] | outcome [9] | Potency [17] | Potency [12] | Potency [13] | outcome [14] | Potency [16]

C[Si](C)(C)C
inactive: outcome [1] | Potency [2] | Potency [3] | Potency [4] | Potency [5] | Potency [6] | outcome [7] | outcome [8] | outcome [9] | Potency [17] | Potency [12] | Potency [13] | outcome [14] | Potency [15]

Cc1cc(NC(=O)C2=C(O)c3ccccc3S(=O)(=O)N2C)no1
inactive: outcome [1] | Potency [2] | Potency [3] | Potency [4] | Potency [5] | Potency [6] | outcome [7] | outcome [8] | outcome [9] | outcome [10] | outcome [11] | Potency [12] | Potency [13] | outcome [14]

CC(C)N(c1ccccc1)C(C)C
inactive: outcome [1] | Potency [2] | Potency [3] | Potency [4] | Potency [5] | Potency [6] | outcome [7] | outcome [8] | outcome [9] | Potency [17] | Potency [12] | Potency [13] | outcome [14] | Potency [15] | Potency [16]

C=Cc1ccccn1
inactive: outcome [1] | Potency [2] | Potency [3] | Potency [4] | Potency [5] | Potency [6] | outcome [7] | outcome [8] | outcome [9] | outcome [10] | outcome [11] | Potency [12] | Potency [13] | outcome [14] | Potency [15] | Potency [16]

O=S(=O)(O)c1ccc2cc(O)c(S(=O)(=O)O)cc2c1
inactive: outcome [1] | Potency [2] | Potency [3] | Potency [4] | Potency [5] | Potency [6] | outcome [7] | outcome [8] | outcome [9] | Potency [17] | Potency [12] | Potency [13] | outcome [14] | Potency [15] | Potency [16]

Cc1ccc2ccc(Cl)cc2n1
inactive: outcome [1] | Potency [2] | Potency [3] | Potency [4] | Potency [5] | Potency [6] | outcome [7] | outcome [8] | outcome [9] | Potency [17] | Potency [12] | Potency [13] | outcome [14] | Potency [15] | Potency [16]

CC(C)OC(=O)CCCCC(=O)OC(C)C
inactive: outcome [1] | Potency [2] | Potency [3] | Potency [4] | Potency [5] | Potency [6] | outcome [7] | outcome [8] | outcome [9] | outcome [10] | outcome [11] | Potency [12] | Potency [13] | outcome [14] | Potency [15] | Potency [16]

NCCN1CCOCC1
inactive: outcome [1] | Potency [2] | Potency [3] | Potency [4] | Potency [5] | Potency [6] | outcome [7] | outcome [8] | outcome [10] | outcome [11] | Potency [17] | Potency [12] | Potency [13] | outcome [14] | Potency [15]

C[Si](C)=O
inactive: activity change, negative = inhibition [1] -2.39% [at 8.39 µM] | activity change, negative = cytotoxicity [2] 2.9% [at 8.39 µM] | activation [3] 1.46% [at 8.39 µM] | activity change, negative = inhibition [4] 12.9% [at 8.39 µM] | activity change, negative = cytotoxicity [5] 4.63% [at 8.39 µM] | activity change, negative = cytotoxicity [6] 7.66% [at 8.39 µM] | viability change, negative = cytotoxic [7] 0.719% [at 6.97 µM] | activity change, negative = cytotoxicity [8] 3.98% [at 6.97 µM] | activation [9] -0.731% [at 6.97 µM] | caspase activation [12] 0.773% [at 8.39 µM] | activity change, negative = cytotoxicity [13] 1.4% [at 8.39 µM] | caspase-3/7 activation [14] 0.203% [at 8.39 µM] | activity change, negative = cytotoxicity [15] 6.01% [at 8.39 µM] | activation [16] 16.2% [at 8.39 µM]

CC(C)(C)c1cc(CCC(=O)NN)cc(C(C)(C)C)c1O
inactive: outcome [1] | Potency [2] | Potency [3] | Potency [4] | Potency [5] | Potency [6] | outcome [7] | outcome [8] | outcome [10] | outcome [11] | Potency [17] | Potency [12] | Potency [13] | outcome [14] | Potency [15]
active: Potency [16] 34.4 µM

CN(C)C(=O)CNC(=O)Cc1ccccc1
inactive: outcome [1] | Potency [2] | Potency [3] | Potency [4] | Potency [5] | Potency [6] | outcome [7] | outcome [8] | outcome [9] | Potency [17] | Potency [12] | Potency [13] | Potency [15] | Potency [16]

CCOC(=O)c1ccc(OC(=O)CCCCCN=C(N)N)cc1
inactive: outcome [1] | Potency [2] | Potency [3] | Potency [4] | Potency [5] | Potency [6] | outcome [7] | outcome [8] | outcome [9] | outcome [10] | outcome [11] | Potency [12] | Potency [13] | outcome [14] | Potency [15] | Potency [16] | max activation [18] 0.318% | Potency [19] | Potency [20]

COC(=O)c1ccccc1C(=O)c1ccc(OCCN2CCCCC2)cc1
inactive: outcome [1] | Potency [2] | Potency [3] | Potency [4] | Potency [5] | Potency [6] | outcome [7] | outcome [8] | outcome [9] | outcome [10] | outcome [11] | Potency [12] | Potency [13] | outcome [14] | Potency [15] | max activation [18] -0.568% | Potency [20]

CC(=O)Nc1cccc(C)c1
inactive: outcome [1] | Potency [2] | Potency [3] | Potency [4] | Potency [5] | Potency [6] | outcome [7] | outcome [8] | outcome [9] | Potency [17] | Potency [12] | Potency [13] | Potency [15] | Potency [16]
